# Data as given in PubChem BioAssay (EPA / NIEHS).
# Calls of active or inactive are those of the source. The calls were made as follows: active = hit-call score of the fitted dose curve at least 0.9, where 1 is the maximum; inconclusive = response in the unintended direction; inactive = score below 0.9.
# Target: Androgen Receptor/SRC-1 Co-activator, AR (gene 367) (UniProt P10275)
# Assay: OT_AR_ARSRC1_0960: Odyssey Thera (OT) 16-hour HEK293T Protein-Complementation Assay for Androgen Receptor/SRC-1 Co-activator (AID 2283353);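 also: actives raise the signal above DMSO so potency reflects increased AR and SRC-1 complex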
# Method: OT_AR_ARSRC1_0960 is a cell-based, single-readout assay that uses HEK293T, a human kidney cell line, with measurements taken at 16 hours after chemical dosing in a 384-well plate.OT_AR_ARSRC1_0960 is one of one assay component(s) measured or calculated from the OT_AR_ARSRC1_0960 assay. It is designed to make measurements of protein fragment complementation, a form of binding reporter, as detected with fluorescence intensity signals by Protein-fragment Complementation technology.Data from the assay component OT_AR_ARSRC1_0960 was analyzed into 1 assay endpoint. This assay endpoint, OT_AR_ARSRC1_0960, was analyzed in the positive analysis fitting direction relative to DMSO as the negative control and baseline of activity. Using a type of binding reporter, measures of receptor for gain-of-signal activity can be used to understand the binding at the pathway-level as they relate to the gene AR. Furthermore, this assay endpoint can be referred to as a primary readout, because the performed assay has only produced 1 assay endpoint. To generalize the intended target to other relatable targets, this assay endpoint is annotated to the nuclear receptor intended target family, where the subfamily is steroidal.
# Protein-fragment complementation assay, or PCA, is a method for the identification and quantification of protein-protein interactions. In the PCA, the proteins of interest ("bait" and "prey") are each covalently linked to fragments of a third protein (e.g. DHFR, which acts as a "reporter"). Interaction between the bait and the prey proteins brings the fragments of the reporter protein in close proximity to allow them to form a functional reporter protein whose activity can be measured. The OT AR / SRC-1 assay assessed androgen receptor chemical interactions using a rapidly maturing, intensely fluorescent mutant of YFP known as Venus, rationally dissected into two separate fragments. […] Fusion constructs were transfected into HEK293T cells with a (Gly4Ser)2 linker between the AR/SRC-1 and YFP fragment genes to facilitate complementation when interacting proteins bring fragments into close proximity. The construct is stably expressed in HEK293T cells. […] Images were acquired on an Evotec Opera at 2 wavelengths (488 and 635nm), and the ratio of fluorescence in the nucleus relative to fluorescence in the cytoplasm (N/C Ratio) in the 488nm channel was calculated for a minimum of 400 cells per image. Both agonists and antagonists of the AR receptor induce nuclear translocation to varying degrees. […] The OT AR/SRC-1 assay was also run for 16 hours (see description for OT_AR_ARSRC1_0960).
# Chain of Androgen Receptor/SRC-1 Co-activator, AR (gene 367) (P10275 whole entry, looked up): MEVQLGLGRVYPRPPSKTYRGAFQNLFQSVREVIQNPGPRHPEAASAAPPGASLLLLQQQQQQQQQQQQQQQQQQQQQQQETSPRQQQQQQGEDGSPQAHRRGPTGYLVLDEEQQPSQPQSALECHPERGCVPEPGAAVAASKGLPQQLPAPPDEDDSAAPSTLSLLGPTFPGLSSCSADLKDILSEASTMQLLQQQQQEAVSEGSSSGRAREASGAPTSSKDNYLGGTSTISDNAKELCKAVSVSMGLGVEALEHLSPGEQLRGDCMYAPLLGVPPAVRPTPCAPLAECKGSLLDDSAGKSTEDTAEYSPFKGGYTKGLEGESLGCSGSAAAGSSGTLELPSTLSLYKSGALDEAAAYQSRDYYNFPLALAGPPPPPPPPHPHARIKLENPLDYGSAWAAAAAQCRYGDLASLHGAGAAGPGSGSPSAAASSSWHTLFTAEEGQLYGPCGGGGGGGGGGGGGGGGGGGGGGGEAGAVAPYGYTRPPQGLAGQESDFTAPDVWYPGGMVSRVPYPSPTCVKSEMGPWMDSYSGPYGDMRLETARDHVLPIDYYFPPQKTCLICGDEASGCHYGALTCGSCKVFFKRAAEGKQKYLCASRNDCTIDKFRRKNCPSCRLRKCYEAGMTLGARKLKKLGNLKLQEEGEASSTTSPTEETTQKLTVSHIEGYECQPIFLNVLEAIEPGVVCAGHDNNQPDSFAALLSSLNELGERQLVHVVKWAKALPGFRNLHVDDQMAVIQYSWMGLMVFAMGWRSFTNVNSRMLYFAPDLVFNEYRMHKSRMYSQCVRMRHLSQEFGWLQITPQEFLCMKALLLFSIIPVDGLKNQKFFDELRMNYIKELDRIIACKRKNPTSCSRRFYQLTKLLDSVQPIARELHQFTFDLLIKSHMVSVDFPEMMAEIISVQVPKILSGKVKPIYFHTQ
Compound,outcome,AC50
F[Si-2](F)(F)(F)(F)F,inactive,
CCCCCCCC/C=C\CCCCCCCC(=O)OCC(O)CO (stereo unspecified),inactive,
CCCCCCCCCCCCCC[P+](CCCC)(CCCC)CCCC,,3.59 µM (active)
CCN=C1C=CC(=C(c2ccc(N(CC)CC)cc2)c2ccc(N(CC)CC)cc2)c2ccccc21,,0.451 µM (active)
OCC1CCCO1 (stereo unspecified),inactive,
C[C@]12CC[C@H]3C(=CCc4cc(O)ccc43)[C@@H]1CCC2=O,,1.42 µM (active)
CCCCCCCCCc1ccc(OCCO)cc1,,20 µM (active)
COCCOCCC[Si](C)(O[Si](C)(C)C)O[Si](C)(C)C,,34.3 µM (active)
CCN=c1cc2oc3cc(NCC)c(C)cc3c(-c3ccccc3C(=O)OCC)c-2cc1C,,0.55 µM (active)
CCCCCCCCCCCCC[N+](C)(C)Cc1ccccc1,,14.7 µM (active)
O=C1C=CC(=O)N1c1ccccc1,,16.4 µM (active)
